Test results reported in the supplement of paper PMC7411054.
Where a name gives a salt, the structure may show the parent alone.

Columns and labels:
Test in all cases: lowest phenotypically active concentration; higher = less potent
Details in all cases: treatment time: 24 h
HepG2-ACTB-RAB5A = system: HepG2-ACTB-RAB5A
How it was run: (§1)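 Four wells per concentration (0.3, 1, 3 or 9 µM) were treated for 24 h in each of fifteen gene-edited reporter lines from A549, HepG2 and WPMY1 cells, then imaged live. After normalising live-cell features to solvent control wells, deviation was defined as ≥3 of 4 wells lying past the 95th percentile of control Euclidean distances. Reproducibility was defined as a median replicate Pearson correlation above the 95th percentile of non-replicates. Both had to hold for phenotypic activity.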

HepG2-CANX-COX4 = system: HepG2-CANX-COX4
How it was run: as §1

HepG2-GM130-SQSTM1 = system: HepG2-GM130-SQSTM1
How it was run: as §1

HepG2-TP53BP1-CLTA = system: HepG2-TP53BP1-CLTA
How it was run: as §1

HepG2-TUBA1B-RELA = system: HepG2-TUBA1B-RELA
How it was run: as §1

WPMY1-ACTB-RAB5A = system: WPMY1-ACTB-RAB5A
How it was run: as §1

WPMY1-CANX-COX4 = system: WPMY1-CANX-COX4
How it was run: as §1

WPMY1-GM130-SQSTM1 = system: WPMY1-GM130-SQSTM1
How it was run: as §1

WPMY1-TP53BP1-CLTA = system: WPMY1-TP53BP1-CLTA
How it was run: as §1

WPMY1-TUBA1B-RELA = system: WPMY1-TUBA1B-RELA
How it was run: as §1

| Structure (SMILES) | lowest phenotypically active concentration (HepG2-ACTB-RAB5A) [µM] | lowest phenotypically active concentration (HepG2-CANX-COX4) [µM] | lowest phenotypically active concentration (HepG2-GM130-SQSTM1) [µM] | lowest phenotypically active concentration (HepG2-TP53BP1-CLTA) [µM] | lowest phenotypically active concentration (HepG2-TUBA1B-RELA) [µM] | lowest phenotypically active concentration (WPMY1-ACTB-RAB5A) [µM] | lowest phenotypically active concentration (WPMY1-CANX-COX4) [µM] | lowest phenotypically active concentration (WPMY1-GM130-SQSTM1) [µM] | lowest phenotypically active concentration (WPMY1-TP53BP1-CLTA) [µM] | lowest phenotypically active concentration (WPMY1-TUBA1B-RELA) [µM] |
| --- | --- | --- | --- | --- | --- | --- | --- | --- | --- | --- |
| CN1CCC(=C2c3ccccc3CC(=O)c3sccc32)CC1 [ketotifen] | 9 | 9 | 9 | 9 | 3 | 9 | 9 | 9 | 9 | 9 |
| CCCCCCCCCCCCCCCC[n+]1ccn(Cc2ccccc2)c1C | 1 | 1 | 1 | 1 | 1 | 3 | 1 | 3 | 3 | 3 |
| COc1cc(/C=C/c2ccc(OC)cc2OC)cc(OC)c1 | 3 | 3 | 3 | 3 | 3 | 1 | 1 | 1 | 1 | 1 |
| COc1ccccc1-c1c[nH]c2ncc(-c3cncc(C(=O)N(C)C)c3)cc12 | ≤ 0.3 | ≤ 0.3 | ≤ 0.3 | ≤ 0.3 | ≤ 0.3 | ≤ 0.3 | ≤ 0.3 | ≤ 0.3 | ≤ 0.3 | 3 |
| NC(=O)Nc1cc(-c2cccc(F)c2)sc1C(=O)N[C@H]1CCCNC1 [AZD 7762 hydrochloride] | ≤ 0.3 | 1 | ≤ 0.3 | ≤ 0.3 | ≤ 0.3 | ≤ 0.3 | ≤ 0.3 | 1 | ≤ 0.3 | ≤ 0.3 |
| NC(=O)Nc1sc(-c2ccc(F)cc2)cc1C(N)=O | 9 | 3 | 9 | 9 | 9 | 9 | 9 | 9 | 9 | 9 |
| COc1ccc(S(=O)(=O)N(CCO)c2ccccc2CN(C)C/C=C/c2ccc(Cl)cc2)cc1 | 9 | 3 | 9 | 9 | 9 | 9 | 9 | 9 | 9 | 9 |
| CN(C)C1CCN(C(=O)c2ccc(NC(=O)Nc3ccc(-c4nc(N5CCOCC5)nc(N5CCOCC5)n4)cc3)cc2)CC1 | ≤ 0.3 | ≤ 0.3 | ≤ 0.3 | ≤ 0.3 | ≤ 0.3 | ≤ 0.3 | ≤ 0.3 | ≤ 0.3 | ≤ 0.3 | ≤ 0.3 |
| COc1cc(C)c(Sc2cnc(NC(=O)c3ccc(CNC(C)C(C)(C)C)cc3)s2)cc1C(=O)N1CCN(C(C)=O)CC1 (stereo not given) | 3 | 3 | 3 | 3 | 3 | 3 | 3 | 3 | 3 | 3 |
| Cc1ccc(/C(=C/CN2CCCC2)c2cccc(/C=C/C(=O)O)n2)cc1 [acrivastine] | 3 | 9 | 3 | 9 | 1 | 1 | 1 | 1 | 9 | 1 |
| Cc1c(CN2CCN(C(=O)[C@H](C)O)CC2)sc2c(N3CCOCC3)nc(-c3cnc(N)nc3)nc12 | ≤ 0.3 | ≤ 0.3 | ≤ 0.3 | 1 | ≤ 0.3 | ≤ 0.3 | ≤ 0.3 | ≤ 0.3 | ≤ 0.3 | ≤ 0.3 |
| NC1(C(=O)N[C@@H](CCO)c2ccc(Cl)cc2)CCN(c2ncnc3[nH]ccc23)CC1 | 3 | 3 | 1 | 1 | 1 | 1 | 1 | 1 | 1 | 1 |
| COc1cc2c(cc1-c1c(C)noc1C)ncc1[nH]c(=O)n([C@H](C)c3ccccn3)c12 [I-BET 151 dihydrochloride] | 1 | 3 | 3 | 3 | 3 | 3 | 3 | 3 | 3 | 3 |
| C[C@H]1[C@H]2CC[C@H]3[C@@H]4CC=C5C[C@@H](N(C)C)CC[C@]5(C)[C@H]4CC[C@]23CN1C [Conessine] | 9 | 9 | 3 | 1 | 3 | 9 | 3 | 1 | 3 | 9 |
| Cc1ccc(C(=O)N(CCCN)[C@@H](c2nc3cc(Cl)ccc3c(=O)n2Cc2ccccc2)C(C)C)cc1 [Ispinesib] | ≤ 0.3 | ≤ 0.3 | ≤ 0.3 | ≤ 0.3 | ≤ 0.3 | ≤ 0.3 | 3 | ≤ 0.3 | ≤ 0.3 | ≤ 0.3 |
| CC[C@@H](N)CNc1ccnc(-c2cc(-c3cnn(C)c3)ccc2O)n1 | 1 | 1 | 1 | 1 | 1 | 3 | 1 | 1 | 1 | 1 |
| CCN(CCO)CCCOc1ccc2c(Nc3cc(CC(=O)Nc4cccc(F)c4)n[nH]3)ncnc2c1 [barasertib-HQPA] | ≤ 0.3 | ≤ 0.3 | ≤ 0.3 | ≤ 0.3 | ≤ 0.3 | ≤ 0.3 | ≤ 0.3 | ≤ 0.3 | ≤ 0.3 | ≤ 0.3 |
| CON(C)C(=O)N1N=C(c2cc(F)ccc2F)S[C@@]1(CCCN)c1ccccc1 [ARRY 520 trifluoroacetate] | ≤ 0.3 | ≤ 0.3 | ≤ 0.3 | ≤ 0.3 | ≤ 0.3 | ≤ 0.3 | ≤ 0.3 | ≤ 0.3 | ≤ 0.3 | ≤ 0.3 |
| Nc1cccc(-c2cc3c(Oc4cccc(O)c4)ncnc3[nH]2)c1 | 1 | 9 | 3 | 3 | 3 | 3 | 9 | 9 | 3 | 9 |
